Source: PMC4336329 (PLoS ONE, 2015)
Screen size: about 310,000 compounds; about 2,200 (0.71%) showed an effect of 50% or more. The effect is printed as a negative number. This excerpt belongs to a sample that is enriched for strong results.

biological target: human ether-à-go-go-related gene (hERG) potassium channel (human, UniProt Q12809); assay: primary screen, population patch clamp on CHO cells stably expressing hERG; higher = less effect of the substance
Sequence (Q12809 whole entry, looked up): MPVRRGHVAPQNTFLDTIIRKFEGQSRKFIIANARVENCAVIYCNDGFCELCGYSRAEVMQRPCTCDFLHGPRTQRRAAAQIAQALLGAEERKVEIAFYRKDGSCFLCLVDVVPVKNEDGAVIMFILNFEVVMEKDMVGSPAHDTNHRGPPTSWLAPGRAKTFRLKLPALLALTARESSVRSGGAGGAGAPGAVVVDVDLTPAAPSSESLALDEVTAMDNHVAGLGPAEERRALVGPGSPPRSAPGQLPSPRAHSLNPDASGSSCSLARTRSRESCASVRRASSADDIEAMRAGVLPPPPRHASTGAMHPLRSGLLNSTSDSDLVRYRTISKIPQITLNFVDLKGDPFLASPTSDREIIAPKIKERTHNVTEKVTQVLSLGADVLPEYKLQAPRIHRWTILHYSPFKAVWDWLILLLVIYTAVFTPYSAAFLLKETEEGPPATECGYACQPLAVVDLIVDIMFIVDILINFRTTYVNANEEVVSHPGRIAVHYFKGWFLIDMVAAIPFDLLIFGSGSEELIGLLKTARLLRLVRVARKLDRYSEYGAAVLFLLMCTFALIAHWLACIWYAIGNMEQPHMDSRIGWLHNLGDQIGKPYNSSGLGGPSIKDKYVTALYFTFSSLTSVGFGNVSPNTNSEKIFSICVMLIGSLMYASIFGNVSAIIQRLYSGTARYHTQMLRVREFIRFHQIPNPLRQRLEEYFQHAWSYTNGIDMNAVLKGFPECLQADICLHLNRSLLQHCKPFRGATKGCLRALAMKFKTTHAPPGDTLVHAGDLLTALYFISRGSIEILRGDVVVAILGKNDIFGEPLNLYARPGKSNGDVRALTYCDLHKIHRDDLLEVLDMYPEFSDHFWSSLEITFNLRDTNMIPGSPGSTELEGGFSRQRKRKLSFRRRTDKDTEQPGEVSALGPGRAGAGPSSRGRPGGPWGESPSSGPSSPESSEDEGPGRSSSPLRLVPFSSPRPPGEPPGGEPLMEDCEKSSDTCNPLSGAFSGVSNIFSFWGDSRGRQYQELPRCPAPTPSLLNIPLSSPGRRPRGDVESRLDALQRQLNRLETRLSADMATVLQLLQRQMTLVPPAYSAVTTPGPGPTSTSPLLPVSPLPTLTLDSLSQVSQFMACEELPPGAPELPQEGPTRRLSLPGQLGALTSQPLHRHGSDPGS

Row | SMILES | hERG current change (%, negative = inhibition) at 1uM [%]
1 | O=S(=O)(c1ccc(NC(=S)NCCc2ccccc2)cc1)N1CCOCC1 | 3.71
2 | COc1ccc(-c2nn(C)c(=O)c3ccccc23)cc1CNC(=O)CN1CCOCC1 | 6.56
3 | O=C1N(Cc2cccnc2)C[C@@H]2C[C@@H](c3cccc(OC4CCCC4)c3)N3CCC[C@@]123 | -53.3
4 | Cc1ccn2c(=O)nc(SCC(=O)N3CCCCCC3)nc2c1 | 19.6
5 | Cc1[nH]nc2c1C(c1ccccc1F)CC(=O)N2 (stereo not drawn) | -1.84
6 | CCOc1ccc2[nH]c3c(N4CCN(C(=O)c5ccco5)CC4)ncnc3c2c1 | -3.41
7 | CCOC(=O)CN(C(=O)c1snc(C(N)=O)c1N)C(C(=O)NCCC(C)C)c1ccc(F)cc1 (stereo not drawn) | 7.34
8 | Cc1nnc(C)c2c(C)n(C(C)c3ccccc3)c(C)c12 (stereo not drawn) | -1.28
9 | COc1ccc(CN2CCC(n3nccc3NC(=O)C3CCCC3)CC2)c(OC)c1 | -70.6
10 | O=C(OCc1cnc(Cl)s1)c1cccc(Cl)c1 | -5.8
11 | O=C(NCCO)/C(=C\c1ccc(Br)cc1)NC(=O)c1cccs1 | 6.96
12 | O=C(Oc1ccc(OC(=O)c2ccncc2)cc1)c1ccncc1 | 0.316
13 | CC1(C)CC(NC(=O)COc2ccc3ccc(=O)oc3c2)CC(C)(C)N1 | 13.6
14 | CC(C)c1ccc(N(CC(=O)Nc2ccc(S(=O)(=O)N3CCOCC3)cc2)S(C)(=O)=O)cc1 | 21.3
15 | CN1CCN(C(=O)/C(C#N)=C/c2ccc(F)cc2)CC1.Cl | 1.43
16 | CC1(c2nnc(-c3ccncc3)o2)CC(c2cccc(Cl)c2)=NO1 (stereo not drawn) | 13.4
17 | COc1ccc(C(=O)N2CCN(Cc3ccccn3)CC2)cc1.O=C(O)C(=O)O | 3.65
18 | O=c1[nH]c2ccccc2n1CCCN1CCC(n2c(=O)[nH]c3cc(Cl)ccc32)CC1 | -46.8
19 | CCOC(=O)C1=C(Cn2cnc3ccccc32)NC(=O)NC1c1cc(C)ccc1C (stereo not drawn) | 12.2
20 | NC(=O)CN1CCN(Cc2ccc3c(c2)OCO3)CC1 | 22.5
21 | COc1ccccc1C(=O)NC1CCN(C(=O)Nc2ccc(C)cc2)CC1 | 10.5
22 | COc1ccc(NC(=O)/C=C/c2ccc(C)o2)cc1S(=O)(=O)N1CCOCC1 | 3.88
23 | CCOC(=O)c1[nH]ncc1CN1CCCC(C(=O)c2cc(Cl)ccc2OC)C1 (stereo not drawn) | -29.9

Row | SMILES | hERG current change (%, negative = inhibition) at 1uM [%]
24 | C=CCOc1ccccc1CNCCc1ccc(S(N)(=O)=O)cc1.Cl | -6.97
25 | CCN(C(=O)C1=COCCO1)c1nc2c(C)cccc2s1 | 0.721
26 | CCOC(=O)Cn1nnnc1C(CC)N(Cc1ccccc1)Cc1cc2cc(C)ccc2[nH]c1=O (stereo not drawn) | -2.05
27 | Cc1ccc(C(=O)N/C(=C/c2ccc(-c3cccc([N+](=O)[O-])c3)o2)C(=O)NCCCN(C)C)cc1 | -73.3
28 | O=c1c(C=NCCN2CCNCC2)c(-c2ccccc2)[nH]n1-c1ccc([N+](=O)[O-])cc1 | -31
29 | O=C(CSCc1cccc(CSCC(=O)Nc2ccc3ccccc3c2)n1)Nc1ccc2ccccc2c1 | 8.91
30 | CCCC(=O)Nc1nc2ccc(NC(=O)c3ccccc3F)cc2s1 | 14.1
31 | COCCNC(=S)Nc1ccc2nc(N3CCN(C)CC3)cc(C)c2c1 | 9.02
32 | CCOC(=O)C1(CCc2ccccc2)CCN(Cc2cccc3c2OCO3)CC1 | -63.7
33 | COc1ccc(CCC(=O)N2CCN(c3ccc([N+](=O)[O-])cc3)CC2)cc1OC | -76.1
34 | Cc1ccccc1NC(=O)CSc1ccc2nnc(-c3ccccn3)n2n1 | 7.85
35 | Cc1nc([N+](=O)[O-])cn1CC(=O)Nc1ccc(Cl)cc1 | 14.3
36 | Cc1ccc(OCCNS(=O)(=O)c2ccc(N3CCCC3=O)cc2)cc1 | 7.63
37 | CC(C)N(C)NC(=S)Nc1ccccc1 | 8.22
38 | COc1cccc(OCC(O)CN2CCN(c3ccc(Cl)cc3)CC2)c1 (stereo not drawn) | -14.1
39 | Cl.O.Oc1ccc2c3c1O[C@H]1c4[nH]c5ccccc5c4C[C@@]4(O)C(C2)N(CC2CC2)CC[C@]314 | -16.4
40 | COc1cc(OC)c2nc(C)c3c(c2c1)N(c1ccc(O)cc1)CC3 | -57.2
41 | O=C(NCC(=O)N1CCN(c2ccccc2)CC1)c1ccc(Br)o1 | -7.83
42 | COC(=O)c1ccc(COc2ccc(/C=N/NC(=O)C(=O)Nc3ccc(OC)cc3)cc2OC)o1 | 9.15
43 | O=C(Nc1cccc(C(F)(F)F)c1)c1csc(-c2ccncc2)n1 | -82.4
44 | CC1CC(C)CN(CCCNC(=O)Cn2cccc2C(=O)c2ccccc2)C1 (stereo not drawn) | -25
45 | CCOC(=O)C1CCN(c2c(NCCCN3CCN(Cc4ccccc4)CC3)c(=O)c2=O)CC1 | 14.3
46 | Fc1cccc(Cc2noc(CN3CCSCC3)n2)c1 | 17.3

Row | SMILES | hERG current change (%, negative = inhibition) at 1uM [%]
47 | CCCN(CCC)CCCNC(=O)c1cn(-c2ccc(OC)cc2)c(=O)c2ccccc12 | 1.46
48 | O=C(Nc1ccccn1)c1cc2ccccc2o1 | 9.79
49 | Brc1ccc(-c2cn3c(n2)CCc2ccc4cccnc4c2-3)cc1 | 10.5
50 | Cc1ccc(NC(=O)c2cc(N3C(=O)CCC3=O)ccc2N2CCOCC2)cc1 | 5.52
51 | CCCN(CCC)CCNC(=O)C1CC(=O)N(c2ccc(OC)cc2)C1c1ccc(OC)cc1 (stereo not drawn) | -18.1
52 | Cc1cccc2cc(CN(Cc3ccc(F)cc3)C(=O)C(F)(F)F)c3nnnn3c12 | 30.5
53 | CCOc1ccc(CCNC(=O)c2cc3sccc3n2CC)cc1OCC | 14.1
54 | Clc1ccc(SCCOCCN2CCCCCC2)cc1.O=C(O)C(=O)O | -20.6
55 | CCN(CC)CCNc1ncnc2c1[nH]c1ccc(OC)cc12 | -42.6
56 | CCOC(=O)C1=C[C@]2(CC)CCCN3CCc4c(n1c1ccccc41)[C@@H]32 | -95.5
57 | CC(CN1CCC(n2nccc2NC(=O)C2CCCC2)CC1)c1ccccc1 (stereo not drawn) | 2.95
58 | COc1ccc(F)cc1CN1CCN(CC(=O)Nc2ccccc2C(=O)NC2CC2)CC1 | -88.8
59 | Cl.OC(CN1C2=NCCN2c2ccccc21)c1ccc2c(c1)OCO2 (stereo not drawn) | -27.7
60 | C/C(=N\NC(=O)c1ccc(Cl)cc1)c1ccccn1 | 8.17
61 | O=C(CN1CCN(CC(=O)Nc2ccccc2Cl)CC1)Nc1ccc(F)c(F)c1 | -74
62 | COc1ccc(CN2CCN(c3ccccn3)CC2)c(OC)c1 | -52
63 | Cc1c(C(=O)N2CCN(CCc3ccccn3)CC2)oc2ccc(F)cc12 | -61.3
64 | O=C(Nc1ccnn1C1CCN(C/C=C/c2ccccc2)CC1)c1ccccc1Cl | -92.1
65 | Cc1ccc(C)c(-n2ccnc2SCC(=O)O)c1 | 14.4
66 | CC(OC(=O)CCC(=O)c1cccs1)C(=O)NC1CCCCC1C (stereo not drawn) | 0.622
67 | O=C(Nc1ccc(N2CCN(C(=O)c3ccco3)CC2)cc1)c1cc(Br)ccc1Cl | 8.3
68 | Cl.O=[N+]([O-])c1ccccc1/C=N/NC1=NCCCCC1 | -0.325
69 | CCC(=O)c1ccccc1OCCCN1CCC(Cc2ccccc2)CC1.O=C(O)C(=O)O | -87

Row | SMILES | hERG current change (%, negative = inhibition) at 1uM [%]
70 | CCOC(=O)C1(C)NC(c2ccccc2F)C2C(=O)N(c3cccc(C(C)=O)c3)C(=O)C21 (stereo not drawn) | 15.4
71 | O=C(N/N=C(/c1ccccc1)c1ccncc1)c1ccc2c(c1)OCO2 | 2.11
72 | O=[N+]([O-])c1ccc(OCCCCCN2CCOCC2)cc1 | -24.9
73 | CCOC(=O)C1(Cc2cccc(OC)c2)CCN(Cc2ccc(OC)c(O)c2)CC1 | -16.9
74 | Cc1ccc(CN2CCN(Cc3cccn3-c3ccccn3)CC2CCO)o1 (stereo not drawn) | -59.5
75 | CCOc1ccccc1CN1CCN(Cc2cccc3nonc23)CC1CCO (stereo not drawn) | -50
76 | CN(C)CCCN1C(=O)CSC1c1ccc([N+](=O)[O-])cc1.Cl (stereo not drawn) | -11.4
77 | OCCC1CN(Cc2cnc(-c3ccccc3)s2)CCN1Cc1ccccc1 (stereo not drawn) | 1.93
78 | COc1ccc(CCNCC(O)COc2cccc(C(C)=O)c2)cc1OC.O=C(O)C(=O)O (stereo not drawn) | 16
79 | CC(C)c1ccc(-c2nc(N3CCCCCC3)nc3n[nH]c(N)c23)cc1 | 10.2
80 | COC(=O)C(CCCCNC(=O)c1ccc([N+](=O)[O-])cc1)NC(=O)c1ccc([N+](=O)[O-])cc1 (stereo not drawn) | -84.2
81 | Cn1c(=O)[nH]c(=O)c2c1nc(CN1CCN(Cc3ccccc3)CC1)n2CC(N)=O | 6.48
82 | O=C(N/C(=C/c1cn(-c2ccccc2)nc1-c1ccccc1)C(=O)N1CCOCC1)c1ccc(Cl)cc1Cl | 24.2
83 | OCC1(Cc2ccc(Cl)cc2)CCN(Cc2ccc3nsnc3c2)CC1 | -6.01
84 | N=c1c2c(-c3ccccc3)c(-c3ccccc3)n(Cc3ccco3)c2ncn1CCCO | -34.5
85 | CC(C)C(=O)Nc1cccc(NC(=O)c2cccnc2)c1 | -1.01
86 | CCCC(c1nnnn1C1CCCCC1)N1CCN(C2CCCC2)CC1.Cl (stereo not drawn) | -16.6
87 | CCN1CCN(C(CNS(=O)(=O)c2ccc(OC)c(C)c2)c2cccnc2)CC1 (stereo not drawn) | -27.5
88 | CCOC(=O)c1sc2nc(C)nc(NCc3cccnc3)c2c1C | 10.8
89 | CS(=O)(=O)NNC(=O)CN1C(=O)C2C3C=CC(C3)C2C1=O (stereo not drawn) | 22.9
90 | CC(Oc1ccc(Br)cc1)C(=O)NC1CCN(Cc2ccccc2)CC1 (stereo not drawn) | -59.6
